PABP1 MLLE inh – blocks PAM2 peptide binding to the PABP1 MLLE domain | hit rate 0.36% among 360,000 | inhibition, % at 20 µM | GST-MLLE / FITC-PAM2 fluorescence polarization | AID 588489 | P11940; in the data active = inhibition above about 35%, passing the limit was not always enough;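 also: plate controls were DMSO wells with GST-MLLE for no effect and wells lacking GST-MLLE protein for full effect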
eIF4E-4G inh – eIF4E/eIF4G interaction inhibition in translation initiation | hit rate 0.37% among 220,000 | TR-FRET eIF4E-eIF4GI(517-606) binding, 2 h | AID 782 | P63073+Q04637 | inhibition, % at 21.7 µM;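 active = inhibition above about 30%, limit read from the data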;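 also: 0% = full FRET control wells and 100% = background wells lacking eIF4GI fragment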
eIF4H inh – inhibitors of RNA binding by human eIF4H | hit rate 0.94% among 290,000 | Q15056 | inhibition, % at 35 µM | eIF4H fluorescence polarization binding assay;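 also: calls also rest on retests at 20 µM and on dose response follow-up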
14-3-3 Bad PPI – disrupts binding of bovine 14-3-3 zeta to phospho-Bad peptide; TR-FRET 14-3-3zeta/Dy647-pBad peptide displacement, 1 h; inhibition, % at 21.7 µM; hit rate 0.71% among 220,000; AID 781;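 active = inhibition above about 70%, limit read from the data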;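 also: 0% = full 14-3-3 plus peptide FRET controls and 100% = background without 14-3-3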
PABP polyA inh – blocks human PABP binding to poly(A) RNA. P11940. fluorescence polarization. calls only at 35 µM. hit rate 1% among 290,000;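 also: calls also rest on retests at 20 µM and on dose response follow-up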
Starred values were filed as active, the others as inactive; i = inactive; ? = inconclusive; . = no result shown; + = active, no number; ! = repeats disagree; [ ] = remark or other dose. Only some compounds are listed: those with a hit (about 1.9% of all), similar ones and a draw of the others. Unless noted, no rule for the calls is given here.

SMILES	PABP1 MLLE inh	eIF4E-4G inh	eIF4H inh	14-3-3 Bad PPI	PABP polyA inh
O=C(OC1CC2CCC(N2)C1C(=O)O)c1ccccc1 (stereo not drawn)	-13.5	.	.	.	.
O=C1NC(=O)C(C2CCOC2=O)N1 (stereo not drawn)	14.7	.	.	.	.
CN1CCC(C)(O)C2CCCCC21 (stereo not drawn)	0.1	1.7	20.0	-3.3	i
CC(C)(C)N1C(=O)NC(=O)/C(=C\c2ccc3c(c2)CCN3CCCCl)C1=O	-142.5	-0.1	80.2	1.3	+
NC(=O)c1ccc(N=Cc2c(O)n(Cc3ccco3)c(=O)[nH]c2=O)cc1	-4.3	-3.1	55.1	-4.6	+
COC(=O)c1c(C)[nH]c(C(=O)C(C)[N+]23CCN(CC2)CC3)c1C (stereo not drawn)	3.5	13.0	-5.1	80.6*	i
CN(C)CCCN=Cc1c(O)n(CCc2ccccc2)c(=O)[nH]c1=O	-86.0	-4.5	95.5*	10.6	i
CN1C(=O)N(C)C(=O)C2(Cc3cc(N)ccc3N3CCN(c4ccccc4F)CC32)C1=O (stereo not drawn)	.	10.5	6.6	82.3*	i
Cn1cc(NC(=O)CCl)cn1	7.1	-5.4	1.5*	-7.9	i
COc1ccc(C(=O)C2CCCN(CCc3ccccc3)C2)cc1OC (stereo not drawn)	5.0	.	.	.	.
CN1C2CCC1C(COC(=O)c1ccccc1)C(O)C2 (stereo not drawn)	-1.1	-2.0	7.2	90.6*	i
CCOC(=O)[C@]1(C#N)[C@@H]2C=CC(C(C)=O)=CN2[C@@H](C(N)=O)[C@@H]1c1ccsc1	11.1	9.6	56.7*	1.0	+
CCC(c1nnnn1-c1ccc(OC)cc1)N1CCC2(CC1)C(=O)NCN2c1ccccc1 (stereo not drawn)	-9.0	.	.	.	.
CC(=O)Cc1c[nH]c2ccccc12	.	97.0*	-5.5	-6.0	i
CNc1ccc2nc3ccccc3[n+](C)c2c1	86.4*	.	?	.	?
Cc1ccc(/C=C2/C(=O)NC(=O)N(Cc3ccc(F)cc3)C2=O)o1	.	-4.5	38.7	-2.5	i
CCN1C(=O)/C(=C/c2ccc3c(c2)CCN3CCCCl)C(=O)NC1=S	-41.4	9.0	50.9	-28.0	i
Cc1cccc(N2C(=O)NC(=O)/C(=C/c3ccc([N+](=O)[O-])o3)C2=O)c1	.	24.6	79.6*	39.4	+
CCC(C(=O)Nc1ccc(Cl)cc1)N1CCCC1=O (stereo not drawn)	7.8	.	.	.	.
CN(C)CCCN=Cc1c(O)n(CCc2ccc(F)cc2)c(=O)[nH]c1=O	-1.6	4.7	-0.4	2.2	i
CCN1C(=O)N(CC)C(=O)C2(Cc3ccccc3N3CCN(c4ccccc4)CC32)C1=O (stereo not drawn)	8.5	3.0	5.4	0.0	i
COc1cc2c(cc1OC)C(c1c(O)n(CCc3ccccc3)c(=S)[nH]c1=O)NCC2 (stereo not drawn)	.	-5.6	?	1.1	+
Fc1ccc2c(c1)nnn2C1CCN(Cc2nnnn2CCc2ccccc2)CC1	-1.4	-11.6	-0.2	75.6*	i
COc1ccc(C(c2nnnn2-c2ccc3c(c2)OCCO3)N2CCC3(CC2)C(=O)NCN3c2ccccc2)cc1 (stereo not drawn)	0.7	.	.	.	.
CC1CC2(C)C(=CC1=O)CCC1C3CCC(C)(O)C3(C)CC3OC312 (stereo not drawn)	6.1	.	.	.	.
SMILES	PABP1 MLLE inh	eIF4E-4G inh	eIF4H inh	14-3-3 Bad PPI	PABP polyA inh
CCN(CC)CCOC(=O)C(O)(c1ccccc1)c1ccccc1	-8.5	0.8	-15.2	4.4	i
COc1ccc(CC2C(=O)NC(=O)N(c3ccccc3)C2=O)c(OC)c1 (stereo not drawn)	-1.9	68.8*[fluorescence artefact?]	-3.1	3.1	i
COc1ccc(CCNCc2c(OC)ccc3ccccc23)cc1	7.5	.	28.5	.	i
CN(C)c1ccc2c(c1)N=C(c1ccco1)OP2(=S)N1CCOCC1 (stereo not drawn)	35.8	41.3*	15.1	26.4	i
Cc1ccccc1NP(=O)(Oc1ccccc1F)Oc1ccccc1F	-5.2	-3.1	4.1	10.9	i
CC1Oc2cc3c(-c4c(O)cc(O)c5c(O)c6c(cc45)OC(C)C(C)C6=O)c(O)cc(O)c3c(O)c2C(=O)C1C (stereo not drawn)	16.1	55.8*	90.2*	25.0	+
CC(C)c1ccc(N2C(=O)NC(=O)/C(=C/c3cnc(-c4ccccc4)nc3)C2=O)cc1	7.2	6.1	54.3	10.4	+
Cc1cccc(N2C(=O)CC(=O)NC2=O)c1	-29.0	-1.7	68.8*	1.9	i
COc1ccccc1-n1c(-c2cccs2)nc2ccccc2c1=O	-5.0	3.4	-4.4	5.1	i
CCCNC1=C(C)C(=O)C2=C(C1=O)C(COC(N)=O)[C@]1(OC)C3NC3CN21 (stereo partly drawn)	3.5	0.5	40.1	-4.5	i
COc1ccccc1-n1c(O)c(/C=C2\C=Nc3ccccc32)c(=O)[nH]c1=O	-103.5	.	?	.	?

From PubChem
